From PubChem BioAssay (NCATS)
Records with an inconclusive call do not appear. Activity calls are given as the source filed them. Unless noted, calls follow the shape of the dose curve; as a rule, active = well fitted curve in the direction sought with a large enough effect; inconclusive = small, poorly fitted or top-dose-only effect, or another doubt; inactive = no such curve, though single readings can be large; an effect the other way counts as inactive or inconclusive.

What was measured:
[1] = biological target: Lysosomal acid glucosylceramidase (Homo sapiens) (UniProt P04062); assay: Glucocerebrosidase-p2 (AID 348; in the data active = potency below about 10 µM; also: potency is read from the fitted curve at half-maximal effect); conditions: purified GBA, blue fluorogenic substrate, 40 min
Method in brief: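 Normal human glucocerebrosidase (0.2 nM) with blue fluorogenic substrate (80 uM final) in citrate/phosphate pH 5.9 with 10mM sodium taurocholate, 0.01% tween-20; 40 min RT, NaOH/glycine stop; fluorescence Ex 365/Em 440; AC50 from a titration from 0.6 nM upwards.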

[2] = AP1 Signaling Pathway (AID 357; active = well fitted curve in either direction with a large enough effect, not every such curve was filed as active;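 also: ME-180 reporter cells stimulated with EGF at its EC50 level; % is scaled to controls: 0 for no effect and ±100 for the full control effect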); conditions: ME-180 AP-1-bla reporter, EGF-induced, beta-lactamase ratio, 5 h; at 7.69 µM (top of the series) unless noted
Method in brief: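 Modulation of EGF-driven AP-1 transcription was assessed with a beta-lactamase reporter in ME-180 cells. Compound and EC50 EGF were co-incubated 5 hours at 37 °C before 2.5-hour CCF4 loading at room temperature and dual-emission reading.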

[3] = Stat Signaling Pathway (AID 446; active = well fitted curve in either direction with a large enough effect, not every such curve was filed as active;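 also: ME-180 cervical cancer cells given 40 pM IL-6 alongside compound; SIE-controlled beta-lactamase reporter measured as 460/530 nm FRET emission ratio; % is scaled to controls: 0 for no effect and ±100 for the full control effect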); conditions: ME-180 (cervical carcinoma) SIE beta-lactamase reporter, IL-6 stimulated, 5 h; at 7.69 µM (top of the series) unless noted
Method in brief: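 Compound effects on IL-6-induced STAT reporter activity were measured in ME-180 cells. After overnight culture, cells were co-treated with 40 pM IL-6 for 5 hrs before beta-lactamase substrate loading at room temperature.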

[4] = biological target: Glucocorticoid receptor (Homo sapiens) (UniProt P04150); assay: GR-GFP Redistribution (AID 450;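 active = compounds whose dose series gives a full or clear partial fitted curve of increased nuclear translocation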; also: potency is read from the fitted curve at half-maximal effect); conditions: U2OS GR-GFP nuclear translocation, laser cytometry, 2 h
[5] = biological target: Glucocorticoid receptor (Homo sapiens) (UniProt P04150); assay: GR-EFC Redistribution (AID 451; calls by dose curve; also: potency is read from the fitted curve at half-maximal effect); conditions: CHO-K1 GR-EFC translocation, beta-gal luminescence, 2 h
Method in brief: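 Translocation of GR-ED fusion to nuclear EA restores b-gal, read by luminescence after 1 h room-temperature detection. Engineered CHO-K1 biosensor cells, 1,000/well, exposed 2 h at 37 C to titrations up to 46 uM final.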

[6] = biological target: Mitogen-activated protein kinase 10 (Mus musculus) (UniProt Q61831); assay: JNK3 AlphaScreen Assay (AID 530; active = well fitted curve in either direction with a large enough effect, not every such curve was filed as active;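 also: kinase came from lysate of stimulated human HepG2 cells; signal reports phosphorylation of biotinylated GST-cJun 1-79 at Ser73 with 10 µM ATP; % is scaled to controls: 0 for no effect and ±100 for the full control effect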)
Method in brief: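 qHTS titrations with 15 min compound pre-incubation before adding ATP (10 uM final). Read-out: AlphaScreen of Ser73-phosphorylated biotin-GST-cJun using HepG2 lysate JNK3 activated by IL-1β and TNFα.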

[7] = qHTS Assay for Lipid Storage Modulators (AID 1519; calls by dose curve); conditions: Drosophila S3 cells, BODIPY lipid droplet/cell ratio, laser cytometry, cells loaded with oleic acid; for activity change, negative = inhibition: at 57.5 µM (top of the series)
Method in brief: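 Cells seeded at 5,000 per well were treated with compounds over a concentration series and loaded with oleic acid (400 uM, as added). Lipid droplet fluorescence (488 nm excitation, 500-530 nm channel) was read by laser-scanning cytometry and normalized to 20 uM Triacsin C.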

[8] = biological target: Dual specificity protein kinase CLK4 (Homo sapiens) (UniProt Q9HAZ1); assay: qHTS Assay for Inhibitors of CDC-like Kinase 4 (Kinase-Glo Assay) (AID 1770); also: nearly all actives have a fitted effect of over 65% in size; also: potency is read from the fitted curve at half-maximal effect
Method in brief: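 Readout: Kinase-Glo luminescence from ATP left after a 4.5 h room-temperature reaction of 25 nM Clk4 with 100 uM RS peptide and 1 uM ATP (final). Buffer: 25 mM Tris pH 7.5, 10 mM MgCl2.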

[9] = biological target: Dual specificity protein kinase CLK4 (Homo sapiens) (UniProt Q9HAZ1); assay: qHTS Assay for Inhibitors of CDC-like Kinase 4 (ADP-Glo Assay) (AID 1771); also: nearly all actives have a fitted effect of over 70% in size; also: potency is read from the fitted curve at half-maximal effect
Method in brief: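 ADP production was read by ADP-Glo luminescence after residual ATP depletion, following 1 h room-temperature reaction of 25 nM Clk4, 1 uM ATP and 100 uM RS peptide with MgCl2, EGTA, DTT and Triton X-100.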

[10] = biological target: Dual specificity protein kinase CLK4 (Homo sapiens) (UniProt Q9HAZ1); assay: qHTS Assay for Inhibitors of CDC-like Kinase 4 (ADP-FP Assay) (AID 1795); also: nearly all actives have a fitted effect of over 60% in size; also: potency is read from the fitted curve at half-maximal effect
Method in brief: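 FP readout: Orange Transcreener ADP2 tracer (4 nM) plus ADP antibody, read after 30 min at room temperature. Kinase step: 6.25 nM Clk4, 100 uM RS peptide, 1 uM ATP, pH 7.5, 1 h.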

[11] = biological target: Ubiquitin carboxyl-terminal hydrolase 1 (Homo sapiens) (UniProt O94782); assay: Inhibitors of USP1/UAF1: Pilot qHTS (AID 504865); also: nearly all actives have a fitted effect of over 35% in size; also: potency is read from the fitted curve at half-maximal effect
Method in brief: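 1nM USP1/UAF1 + cpd, 15 min RT; start w/ Ub-Rho 150nM final; kinetic FL 480/540 nm, 6 reads q60 s. Buffer 50mM HEPES pH 7.8, 0.5mM EDTA, 1mM TCEP, 0.01% Tween-20, 0.1 mg/ml BSA.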

[12] = Counterscreen qHTS for small molecule stabilizers of the endoplasmic reticulum resident proteome: GLuc-NoTag assay (AID 1508627);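 also: 0% = thapsigargin alone and -100% = DMSO vehicle control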
Method in brief: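 Counterscreen line: SH-SY5Y-GLuc-NoTag cells, treated with compound 19 hr before a 4 hr, 100 nM thapsigargin calcium depletion. Secreted Gaussia luciferase in the medium was measured by luminescence after coelenterazine was added (0.07x final), with cells unlysed.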

[13] = Confirmatory qHTS for small molecule stabilizers of the endoplasmic reticulum resident proteome: Secreted ER Calcium Modulated Protein (SERCaMP) assay (AID 1508628); also: nearly all actives have a fitted effect of over 40% in size; also: potency is read from the fitted curve at half-maximal effect
Method in brief: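 Reporter secretion upon ER calcium depletion (100 nM thapsigargin, 4 h, 37C) is measured as medium luminescence with coelenterazine, after 16 h compound pretreatment of SH-SY5Y-GLuc-SERCaMP cells; primary at three concentrations up to 38.3 uM, follow-up at 11 (up to 76.6 uM).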

[14] = NFAT Signaling Pathway (AID 444; active = well fitted curve in either direction with a large enough effect, not every such curve was filed as active;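 also: carbachol stimulus at about its EC50 of 1 µM final; % is scaled to controls: 0 for no effect and ±100 for the full control effect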); conditions: Jurkat NFAT-bla M1, carbachol, beta-lactamase ratio, 5 h; at 7.69 µM (top of the series) unless noted
Method in brief: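 Read-out: CCF4 FRET ratio (460 nm/530 nm) after 1 h RT dye loading, used for %activity and AC50 from titration series. Cells: Jurkat NFAT-β-lactamase/M1 line, treated with compound plus 1 uM carbachol for 5 h, 37 °C.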

[15] = biological target: 3',5'-cyclic-AMP phosphodiesterase 4B (Homo sapiens) (UniProt Q07343); assay: qHTS Assay for Inhibitors of PDE-IV (AID 607; active = well fitted activation curve with a large enough effect in the main read-out, with a control signal flat, not every such curve was filed as active; also: % of control where 0% means no effect)
Method in brief: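 ACTOne HEK293 cells carry a modified cAMP-gated CNG channel and express endogenous PDE4; plated 1000 cells/well, compounds up to 22.9 uM final. Membrane-potential dye fluorescence (ex 535/em 590) was read; parental cells received 10 uM forskolin + 100 uM RO 20-1724.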

[16] = biological target: Cytochrome P450 1A2 (Homo sapiens) (UniProt P05177); assay: p450-cyp1a2 (AID 410; calls by dose curve; also: potency is read from the fitted curve at half-maximal effect)
Method in brief: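 Luminescent demethylation readout: Luciferin-ME (100uM, equal to Km) turned over by 20nM CYP1A2 for 60 min at room temperature after NADPH regeneration addition, following 10 min compound preincubation. Normalization used 57 uM furafylline as full inhibition.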

[17] = biological target: Cytochrome P450 3A4 (Homo sapiens) (UniProt P08684); assay: qHTS Assay for Activators of Cytochrome P450 3A4 (AID 885); also: nearly all actives have a fitted effect of over 65% in size
Method in brief: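 CYP3A4 activity: Luciferin-PPXE O-dealkylation, 25uM substrate, 200mM KPO4, RT throughout. Read-out is luciferase luminescence; higher values reflect activation.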

[18] = measured here: cell count channel max response
[19] = measured here: lipid channel max response

Sequence of Lysosomal acid glucosylceramidase (Homo sapiens) (P04062 whole entry, looked up): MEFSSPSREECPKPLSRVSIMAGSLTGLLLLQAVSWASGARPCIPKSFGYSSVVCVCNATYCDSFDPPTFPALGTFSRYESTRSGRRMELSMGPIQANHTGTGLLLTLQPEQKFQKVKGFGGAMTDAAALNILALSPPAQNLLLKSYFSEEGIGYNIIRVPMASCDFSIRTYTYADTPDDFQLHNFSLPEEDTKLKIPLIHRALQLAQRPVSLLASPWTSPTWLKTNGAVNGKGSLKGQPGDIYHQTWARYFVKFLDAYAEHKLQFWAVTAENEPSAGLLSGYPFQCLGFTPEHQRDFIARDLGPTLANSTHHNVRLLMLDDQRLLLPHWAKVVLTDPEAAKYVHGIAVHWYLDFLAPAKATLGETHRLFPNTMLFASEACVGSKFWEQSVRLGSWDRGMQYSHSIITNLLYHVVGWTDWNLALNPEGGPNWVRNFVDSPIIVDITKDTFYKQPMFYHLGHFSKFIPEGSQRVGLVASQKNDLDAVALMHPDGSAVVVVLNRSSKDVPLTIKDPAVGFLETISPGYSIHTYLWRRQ
Sequence of 3',5'-cyclic-AMP phosphodiesterase 4B (Homo sapiens) (Q07343 whole entry, looked up): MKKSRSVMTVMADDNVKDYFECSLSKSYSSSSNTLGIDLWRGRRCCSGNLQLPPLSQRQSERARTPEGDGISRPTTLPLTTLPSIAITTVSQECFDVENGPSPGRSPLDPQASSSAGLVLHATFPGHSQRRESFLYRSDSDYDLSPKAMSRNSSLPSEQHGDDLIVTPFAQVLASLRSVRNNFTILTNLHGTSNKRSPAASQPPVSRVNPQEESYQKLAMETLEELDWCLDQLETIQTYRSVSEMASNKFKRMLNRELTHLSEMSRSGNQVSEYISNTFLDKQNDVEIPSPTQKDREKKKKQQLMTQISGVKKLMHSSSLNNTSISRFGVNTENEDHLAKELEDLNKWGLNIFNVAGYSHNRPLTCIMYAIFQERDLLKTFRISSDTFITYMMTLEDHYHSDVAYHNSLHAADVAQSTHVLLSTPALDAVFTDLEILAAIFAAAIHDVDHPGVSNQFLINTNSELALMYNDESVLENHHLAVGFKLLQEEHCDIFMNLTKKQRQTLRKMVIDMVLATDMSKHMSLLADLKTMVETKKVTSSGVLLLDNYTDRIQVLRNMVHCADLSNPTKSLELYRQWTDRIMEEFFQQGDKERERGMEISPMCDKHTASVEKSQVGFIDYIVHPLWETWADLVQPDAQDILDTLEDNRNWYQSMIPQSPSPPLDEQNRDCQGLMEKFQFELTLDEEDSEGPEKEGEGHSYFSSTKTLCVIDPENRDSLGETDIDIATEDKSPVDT
Sequence of Dual specificity protein kinase CLK4 (Homo sapiens) (Q9HAZ1 whole entry, looked up): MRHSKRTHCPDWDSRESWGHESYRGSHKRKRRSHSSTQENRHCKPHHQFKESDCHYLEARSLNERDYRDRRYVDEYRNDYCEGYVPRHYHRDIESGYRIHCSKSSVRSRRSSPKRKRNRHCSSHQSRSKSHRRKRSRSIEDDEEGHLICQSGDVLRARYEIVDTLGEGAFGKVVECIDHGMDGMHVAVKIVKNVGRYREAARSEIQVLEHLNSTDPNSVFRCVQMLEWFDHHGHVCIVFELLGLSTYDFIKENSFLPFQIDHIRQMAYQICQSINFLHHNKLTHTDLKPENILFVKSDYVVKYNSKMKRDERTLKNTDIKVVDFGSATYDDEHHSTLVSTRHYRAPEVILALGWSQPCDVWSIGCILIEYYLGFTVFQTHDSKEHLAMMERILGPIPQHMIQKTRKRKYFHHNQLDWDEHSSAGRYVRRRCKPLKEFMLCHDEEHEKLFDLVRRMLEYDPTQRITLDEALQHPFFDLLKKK
Sequence of Ubiquitin carboxyl-terminal hydrolase 1 (Homo sapiens) (O94782 whole entry, looked up): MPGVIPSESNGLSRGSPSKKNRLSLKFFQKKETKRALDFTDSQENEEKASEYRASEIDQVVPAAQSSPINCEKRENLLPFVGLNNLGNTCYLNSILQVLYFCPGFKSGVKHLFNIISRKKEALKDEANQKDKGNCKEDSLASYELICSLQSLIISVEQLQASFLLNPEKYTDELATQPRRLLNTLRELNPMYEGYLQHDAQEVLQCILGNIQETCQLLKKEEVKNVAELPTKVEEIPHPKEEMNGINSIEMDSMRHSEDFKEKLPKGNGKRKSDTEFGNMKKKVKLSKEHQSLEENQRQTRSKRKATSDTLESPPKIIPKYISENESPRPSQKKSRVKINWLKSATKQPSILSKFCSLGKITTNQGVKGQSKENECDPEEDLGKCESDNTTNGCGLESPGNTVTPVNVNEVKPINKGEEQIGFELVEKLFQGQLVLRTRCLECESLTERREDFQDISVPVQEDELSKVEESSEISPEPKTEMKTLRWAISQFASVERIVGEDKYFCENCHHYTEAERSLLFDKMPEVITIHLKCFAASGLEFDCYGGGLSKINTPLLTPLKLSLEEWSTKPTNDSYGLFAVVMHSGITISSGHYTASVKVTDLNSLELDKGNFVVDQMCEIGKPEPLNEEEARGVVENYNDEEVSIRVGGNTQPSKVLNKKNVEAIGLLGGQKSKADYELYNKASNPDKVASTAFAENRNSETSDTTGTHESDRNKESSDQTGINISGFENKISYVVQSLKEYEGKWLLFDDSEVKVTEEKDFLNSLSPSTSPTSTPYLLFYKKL
Sequence of Glucocorticoid receptor (Homo sapiens) (P04150 whole entry, looked up, the tested form may be a part): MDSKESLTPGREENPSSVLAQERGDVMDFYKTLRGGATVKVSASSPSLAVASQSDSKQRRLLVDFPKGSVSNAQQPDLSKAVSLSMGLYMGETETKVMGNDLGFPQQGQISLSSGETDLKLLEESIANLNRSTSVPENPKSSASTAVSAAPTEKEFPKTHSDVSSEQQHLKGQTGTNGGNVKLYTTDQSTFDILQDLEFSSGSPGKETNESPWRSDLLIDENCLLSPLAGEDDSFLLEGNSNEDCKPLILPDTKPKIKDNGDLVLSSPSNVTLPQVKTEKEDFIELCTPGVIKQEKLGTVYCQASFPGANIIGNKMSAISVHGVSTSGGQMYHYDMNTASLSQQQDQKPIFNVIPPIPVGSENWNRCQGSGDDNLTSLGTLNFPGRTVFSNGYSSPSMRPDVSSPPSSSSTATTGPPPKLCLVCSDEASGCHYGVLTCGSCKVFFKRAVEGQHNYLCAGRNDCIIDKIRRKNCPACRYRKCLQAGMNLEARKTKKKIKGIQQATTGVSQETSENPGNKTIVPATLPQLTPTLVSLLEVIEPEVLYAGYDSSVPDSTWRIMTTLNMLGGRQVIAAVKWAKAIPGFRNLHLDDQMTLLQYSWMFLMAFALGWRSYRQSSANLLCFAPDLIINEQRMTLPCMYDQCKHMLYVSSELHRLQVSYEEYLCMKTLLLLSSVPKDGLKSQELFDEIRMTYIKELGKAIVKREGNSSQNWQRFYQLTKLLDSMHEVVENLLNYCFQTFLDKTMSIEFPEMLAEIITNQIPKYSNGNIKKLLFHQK
Sequence of Cytochrome P450 1A2 (Homo sapiens) (P05177 whole entry, looked up): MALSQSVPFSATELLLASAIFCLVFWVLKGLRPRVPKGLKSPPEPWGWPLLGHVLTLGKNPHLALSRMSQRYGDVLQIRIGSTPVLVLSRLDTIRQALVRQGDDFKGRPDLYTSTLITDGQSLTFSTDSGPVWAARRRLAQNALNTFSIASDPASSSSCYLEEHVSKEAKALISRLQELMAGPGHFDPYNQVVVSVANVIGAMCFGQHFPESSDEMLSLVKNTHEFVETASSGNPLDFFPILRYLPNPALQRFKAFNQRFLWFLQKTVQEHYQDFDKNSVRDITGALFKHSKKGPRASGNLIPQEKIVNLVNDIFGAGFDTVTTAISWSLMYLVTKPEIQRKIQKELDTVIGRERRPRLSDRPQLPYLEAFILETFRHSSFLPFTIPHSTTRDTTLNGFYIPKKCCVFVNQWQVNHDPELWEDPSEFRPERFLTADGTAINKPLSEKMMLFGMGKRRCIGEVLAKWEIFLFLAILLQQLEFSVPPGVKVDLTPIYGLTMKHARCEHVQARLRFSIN
Sequence of Cytochrome P450 3A4 (Homo sapiens) (P08684 whole entry, looked up): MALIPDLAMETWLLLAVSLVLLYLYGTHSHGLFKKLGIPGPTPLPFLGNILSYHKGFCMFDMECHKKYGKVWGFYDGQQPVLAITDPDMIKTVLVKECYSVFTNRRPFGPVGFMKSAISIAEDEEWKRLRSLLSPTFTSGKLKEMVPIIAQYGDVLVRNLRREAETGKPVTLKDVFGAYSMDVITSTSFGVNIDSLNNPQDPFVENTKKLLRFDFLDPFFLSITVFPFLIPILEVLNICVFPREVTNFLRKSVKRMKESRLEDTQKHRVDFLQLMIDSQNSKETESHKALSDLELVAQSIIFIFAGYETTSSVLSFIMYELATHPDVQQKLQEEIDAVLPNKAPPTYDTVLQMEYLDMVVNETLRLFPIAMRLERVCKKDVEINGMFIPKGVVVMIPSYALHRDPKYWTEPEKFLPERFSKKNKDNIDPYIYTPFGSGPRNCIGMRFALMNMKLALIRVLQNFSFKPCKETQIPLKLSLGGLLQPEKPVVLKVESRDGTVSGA

CN1CCN(c2nc(-c3ccc4c(c3)OCO4)nc3ccccc23)CC1
inactive: Potency [1] > 11.4 µM | activity change, negative = inhibition [2] 21.8% | activity, negative = inhibition [3] -4.65% | Potency [4] > 46 µM | Potency [5] > 46 µM | outcome [6] | activity change, negative = inhibition [7] 8.71% | Potency [11] | Potency [12]
35.9%: max response [7, 19]
active: Potency [8] 17.8 µM | Potency [9] 15.8 µM | Potency [10] 14.1 µM | Potency [13] 20 µM
28%: max response [7, 18]

Cc1ccccc1-c1nccc(Nc2ccc(F)cc2)n1
inactive: Potency [1] > 11.4 µM | activity change, negative = inhibition [2] -8.14% | activity change, negative = inhibition [14] -3.97% | activity, negative = inhibition [3] -11% | Potency [4] > 46 µM | Potency [5] > 46 µM | outcome [6] | Potency [8] | Potency [9] | Potency [10] | Potency [12] | Potency [13]

O=C(Nc1cccc(F)c1)N1CCC2(CC1)CCN(S(=O)(=O)c1ccccc1)CC2
1.82%: max response [7, 19]
0.271%: max response [7, 18]
inactive: Potency [1] > 11.4 µM | activity change, negative = inhibition [2] -14.1% | activity change, negative = inhibition [14] 11.4% | activity, negative = inhibition [3] -8.13% | Potency [5] > 46 µM | outcome [6] | Potency [15] | activity change, negative = inhibition [7] -0.528% | Potency [12] | Potency [13]

FC(F)(F)c1ccccc1-c1nccc(N2CCNCC2)n1
active: Potency [16] 10 µM | Potency [13] 15.8 µM
inactive: Potency [1] > 11.4 µM | activity change, negative = inhibition [2] -4.79% | activity change, negative = inhibition [14] -3.28% | activity, negative = inhibition [3] 9.61% | Potency [5] > 46 µM | Potency [15] | Potency [8] | Potency [9] | Potency [11] | Potency [12]

Cc1ccccc1-c1nc(N2CCN(C)CC2)c2ccccc2n1
active: Potency [16] 3.98 µM | Potency [11] 28.2 µM | Potency [13] 20 µM
inactive: Potency [1] > 11.4 µM | activity change, negative = inhibition [2] 5.49% | activity change, negative = inhibition [14] 0.11% | activity, negative = inhibition [3] 0.381% | Potency [4] > 46 µM | Potency [5] > 46 µM | outcome [6] | Potency [17] | Potency [8] | Potency [9] | Potency [10] | Potency [12]

O=c1c(-c2cccs2)nc2cnc(N3CCNCC3)nc2n1CCc1ccccc1
inactive: Potency [1] > 11.4 µM | Potency [4] > 9.22 µM | Potency [5] > 46 µM | Potency [15] | Potency [8] | Potency [10] | Potency [12] | Potency [13]
active: activity change, negative = inhibition [2] 82.5% [activator]
